Source: the supplement of paper PMC6555819

Experiments:
Assay in all cases: PBM binding z-score (relative to random genomic background probes); higher = stronger binding; sequences stand for … in GC…GCGATTGACAGCGTAGAATGAAGG
[1] = system: FXR:RXRa (NR concentration 270 nM, RXRa partner concentration 90 nM)
How it was run: (§1)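 Probes were double-stranded and carried 34-nt variable regions with direct-repeat seeds, single-nucleotide variants, half-site ablations and random human genomic background sequences, printed on custom Agilent 4×180K protein-binding microarrays. Arrays were incubated 1 h with ligand-free nuclear receptor dimers in PBS pH 7.4, 2% milk, 0.02% Triton X-100, 1 mM DTT, 0.2 mg/mL BSA and 0.4 mg/ml salmon testes DNA. Antibodies against each partner (one per run) detected binding, and scanned fluorescence was regression-normalized. Binding z-scores use the random background probes as reference.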

[2] = system: LXRa:RXRa (NR concentration 270 nM, RXRa partner concentration 90 nM)
How it was run: as §1

[3] = system: LXRa homodimer (NR concentration 270 nM)
How it was run: as §1

[4] = system: LXRb:RXRa (NR concentration 270 nM, RXRa partner concentration 90 nM)
How it was run: as §1

[5] = system: LXRb homodimer (NR concentration 270 nM)
How it was run: as §1

[6] = system: PPARa:RXRa (NR concentration 270 nM, RXRa partner concentration 90 nM)
How it was run: as §1

[7] = system: PPARg:RXRa (NR concentration 180 nM, RXRa partner concentration 90 nM)
How it was run: as §1

[8] = system: PPARg:RXRa 270nM:90nM, anti-RXR (NR concentration 270 nM, RXRa partner concentration 90 nM)
How it was run: as §1

[9] = system: PPARg:RXRa 30nM:10nM, anti-RXR (NR concentration 30 nM, RXRa partner concentration 10 nM)
How it was run: as §1

[10] = system: PPARg:RXRa 90nM:30nM, anti-RXR (NR concentration 90 nM, RXRa partner concentration 30 nM)
How it was run: as §1

[11] = system: PPARg:RXRa DBDmut IVT, anti-RXR (DBD mutation: RXRa K156A/R161A, NR concentration 270 nM, RXRa partner concentration 90 nM)
How it was run: as §1

[12] = system: PPARg:RXRa IVT, anti-PPARg (NR concentration 270 nM, RXRa partner concentration 90 nM)
How it was run: as §1

[13] = system: PPARg DBDmut:RXRa IVT, anti-PPARg (DBD mutation: PPARg1 K132A/R137A, NR concentration 270 nM, RXRa partner concentration 90 nM)
How it was run: as §1

[14] = system: PPARg DBDmut IVT, anti-PPARg (DBD mutation: PPARg1 K132A/R137A, NR concentration 270 nM)
How it was run: as §1

[15] = system: PPARg homodimer (NR concentration 180 nM)
How it was run: as §1

[16] = system: PXR:RXRa (NR concentration 270 nM, RXRa partner concentration 90 nM)
How it was run: as §1

[17] = system: PXR homodimer (NR concentration 270 nM)
How it was run: as §1

[18] = system: RARa:RXR (NR concentration 270 nM, RXRa partner concentration 90 nM)
How it was run: as §1

[19] = system: RARa homodimer (NR concentration 270 nM)
How it was run: as §1

[20] = system: RARb:RXRa (NR concentration 270 nM, RXRa partner concentration 90 nM)
How it was run: as §1

Sequence | PBM binding z-score [1] | PBM binding z-score [2] | PBM binding z-score [3] | PBM binding z-score [4] | PBM binding z-score [5] | PBM binding z-score [6] | PBM binding z-score [7] | PBM binding z-score [8] | PBM binding z-score [9] | PBM binding z-score [10] | PBM binding z-score [11] | PBM binding z-score [12] | PBM binding z-score [13] | PBM binding z-score [14] | PBM binding z-score [15] | PBM binding z-score [16] | PBM binding z-score [17] | PBM binding z-score [18] | PBM binding z-score [19] | PBM binding z-score [20]
CGTCCAAGGTCAGCAGGTCAGCGAAAGCGACGTG | 6.11 | 4.35 | 0.407 | 3.19 | -0.541 | 4.9 | 4.79 | 4.99 | 1.45 | 3.69 | 3.38 | 3.9 | -0.473 | -0.272 | 3.39 | 4.07 | 0.421 | 5.3 | 1.49 | 5.43
ACTATTATTTGAGACGAGGGCAACCGATAGGTTG | 0.64 | 0.912 | 1.29 | 0.748 | 1.1 | 0.639 | 0.833 | 0.648 | 0.477 | 0.429 | 0.883 | 0.779 | 1.61 | 1.74 | 1.86 | 0.944 | 1.91 | 1.04 | 3.89 | 1.35
CCAGACAGGTGAGAATGTAACTCAGCCTCGATTA | -0.153 | -0.116 | -0.13 | -0.00314 | -0.187 | 0.0169 | 0.376 | -0.212 | -0.0571 | -0.437 | 0.965 | 0.029 | -1.25 | 0.0266 | 0.565 | -0.276 | 0.0874 | -0.141 | 1.11 | 0.234
